Experimental findings from the supplement of paper PMC6135742 are described below.

Counter-ions that a name gives are not always drawn. In all, about 2,600 compounds were measured (“total cell number (DAPI+ nuclei) relative to DMSO vehicle control”: median about -1.4, lowest 2% from about -23 on). The full list was thinned out, with the lowest values kept by preference.

The test system of this assay is jimpy (Plp1 jimpy) mouse iPSC-derived oligodendrocyte progenitor cells. Put plainly: total cell number (DAPI+ nuclei) relative to DMSO vehicle control (SDs above negative control mean); higher = more surviving cells. The conditions noted are these: 10 µM; 3 days. The method, then: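 Primary phenotypic screen of >3,000 bioactive compounds (Selleck L1700 and Sigma LO1280 libraries) at a single dose of 10 µM. Compounds were added to jimpy (Plp1 mutant) mouse iPSC-derived OPCs at the start of thyroid hormone-induced oligodendrocyte differentiation, one well per compound in 384-well plates. After 3 days cells were stained for MBP, Sox10 and DAPI and imaged with an Operetta system. MBP+ oligodendrocyte number and total cell number were expressed as the number of SDs above the mean of the DMSO negative control on the same plate (n=16 control wells per plate). Hits were defined as >=4 SD for oligodendrocytes and >=2 SD for total cells.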
In turn, `CC[C@@]1(O)C(=O)OCc2c1cc1n(c2=O)Cc2cc3ccccc3nc2-1` [(S)-(+)-Camptothecin] gave a total cell number of -9.49.

Turning to `CC[C@@]1(O)C(=O)OCc2c1cc1n(c2=O)Cc2cc3ccccc3nc2-1` [Camptothecin], the total cell number was -22.6.

`CC1C2Cc3ccc(O)cc3C1(C)CCN2CC1CC1` (single isomer, unassigned; (+)) [(+)-Cyclazocine]: the total cell number was -1.89.

`CC(C)C1CNC(C(=O)O)C1CC(=O)O` (stereo unspecified) [Dihydrokainic acid]: the total cell number was -0.564.

Compound `Cc1cc([C@@H]2CCCN2C)on1` [ABT-418 hydrochloride] yielded a total cell number of -4.48.

Regarding `Clc1ccc(N2CCN(Cc3c[nH]c4ncccc34)CC2)cc1` [L-745,870 hydrochloride], the total cell number was -5.68.

In the case of `COC[C@H]1OC(=O)c2coc3c2[C@@]1(C)C1=C(C3=O)C2CCC(=O)[C@@]2(C)C[C@H]1OC(C)=O` (stereo partly specified) [Wortmannin from Penicillium funiculosum], the total cell number is -3.09.

`CC[C@@H]1/C=C/C=C/C[C@H](C)[C@H](O)[C@](C)(O)C(=O)[C@H](C)[C@@H](O)[C@H](C)C(=O)[C@H](C)[C@@H](O)[C@H](C)/C=C/C(=O)O[C@H]2[C@@H](C)[C@@H](CC1)O[C@@]1(CC[C@@H](C)[C@@H](C[C@H](C)O)O1)[C@@H]2C` [Oligomycin A] showed a total cell number of -27.5.

On to `NC(Cc1cc(O)c(O)cc1O)C(=O)O` (racemic) [6-Hydroxy-DL-DOPA], for which the total cell number was -2.36.

`O=c1ccc2[nH]cc(C3=CCNCC3)c2[nH]1` yielded a total cell number of 0.673.

`CC1=NN=C(c2ccc(N)cc2)c2cc3c(cc2C1)OCO3`: the total cell number is -0.785.

In turn, `CO[C@H]1CC[C@@H](O[C@H]2C[C@H]([C@]3(C)CC[C@]4(C[C@H](O)[C@@H](C)[C@@H]([C@@H](C)/C=C(\C)C(=O)[C@H](C)C[C@H](C)C(=O)O)O4)O3)O[C@]3(O[C@@H]([C@H]4O[C@@](O)(CO)[C@H](C)C[C@@H]4C)C[C@@H]3C)[C@@H]2C)O[C@@H]1C` [Nanchangmycin] came in with a total cell number of -27.5.

For `COc1cc(C(O)CN)ccc1O` (racemic) [(±)-Normetanephrine hydrochloride], the total cell number is -1.67.

With `COc1cc2c(cc1OC)C1CC(=O)C(CC(C)C)CN1CC2` (stereo unspecified) [Tetrabenazine], the total cell number was -0.277.

Regarding `CC(N)C(O)c1ccc(O)c(O)c1` (single isomer, unassigned; (-)) [(-)-alpha-Methylnorepinephrine], the total cell number is -0.161.

In the case of `CCCCC/C=C\C/C=C\C/C=C\C/C=C\CCCC(=O)NCc1ccc(O)c(OC)c1` [Arvanil], the total cell number was -8.09.
